# Data published in PubChem BioAssay (Tox21).
# Results filed as inconclusive are left out. Active and inactive are the calls of the source. The call rests on the fitted dose curve; in most records, active means well fitted cell-killing curve with a large enough effect in the repeat runs; inconclusive means weak or mixed curves, or effect the other way; inactive means flat fitted curve, though single readings scatter.
# Test: qHTS assay to identify small molecule antagonists of the constitutive androstane receptor (CAR) signaling pathway - cell viability counter screen (AID 1224837); further: nearly all actives have a fitted effect of over 45% in size
# Conditions: HepG2-CYP2B6-hCAR viability, CellTiter-Fluor, 23 h, co-treated with 50 nM CITCO; series mostly up to 92.4 µM; activity change, negative = cytotoxicity: at the top concentration
# Excerpt: National Center for Advancing Translational Sciences [NCATS]
# NIH Chemical Genomics Center [NCGC]
# U.S. Environmental Protection Agency [EPA]
# National Institutes of Environmental Health Sciences [NIEHS]
# National Toxicology Program [NTP]
# U.S. Food and Drug Administration [FDA]
# The constitutive androstane receptor (CAR) is a nuclear receptor which regulates multiple drug metabolizing enzymes (DMEs) and transporters. Activating CAR will generally increase the transcription and subsequent translation of CYP2B6 and CYP3A4. These two DMEs represent about 50% of the drug metabolizing potential in the body. When CAR is deactivated, the metabolizing potential in the body will decrease, subsequently increasing the toxicity in the body or lowering the therapeutic potential of a pro-drug. Recently, there have also been studies performed indicating CARs role in energy metabolism and cancer therapy. Therefore, inhibiting CARs activity could have a potential effect on diabetes and cancer. Identifying environmental toxins and compounds which modulate CAR, through the use of the Tox21 10K compound collection, will be an important step in determining the toxicity and potential therapeutic effects these factors will have on the human body. To differentiate true CAR antagonists from cytotoxic substances, the assay is multiplexed with a cell viability assay.
# Tox21 Assay Protocol Summary:
# A double-stable (hCAR and CYP2B6-2.2kb) transfected cell line, derived from human hepatoma (HepG2) cells, was utilized for the duration of the quantitative high-throughput screens. The HepG2-CYP2B6-hCAR cells were dispensed at 2500 cells/4 uL/well in 1536-well white solid bottom plates using a Multidrop Combi. After the assay plates were incubated at 37 C/5% CO2 for 4 hrs, 23 nL of compounds at 15 concentrations (from 5-48 columns) or positive control (from 1 to 4 columns) were transferred to the assay plates using a Pintool station. One uL of CITCO (final concentration = 50 nM) was added, using a Flying Reagent Dispenser, inside each well. After a 23 hr incubation period at 37 C/5% CO2, 1 uL of CellTiter-Fluor reagent was added into each well of the assay plates using a Flying Reagent Dispenser. The fluorescence intensity in the plates was then measured using a ViewLux plate reader.
# On the % scale 0 is the no-effect control and ±100 the full control effect; potency means the concentration at half of the fitted maximal effect.
Compound,"activity change, negative = cytotoxicity",Potency
C=C(C)CCO,-0.129% (inactive),–
COc1c(Br)cc(Br)c(C)c1Br,4.2% (inactive),–
CCCCCCCCOC(=O)c1cc(O)c(O)c(O)c1,-18.3% (inactive),–
CCOC=C(C(=O)OCC)C(=O)OCC,6.69% (inactive),–
CCN(CC)c1ccc2c(c1)Oc1cc(N(CC)CC)ccc1C21OC(=O)c2ccccc21,–,4.73 µM (active)
CCCCCCCCCC[N+](C)(CCCCCCCCCC)CCC[Si](OC)(OC)OC,9.84% (inactive),–
CCCCCCCCCCCCS(=O)(=O)Cl,-7.2% [at 19 µM] (inactive),–
CCOc1nc(F)cc2nc(S(=O)(=O)Nc3c(Cl)cccc3C(=O)OC)nn12,-5.89% (inactive),–
CC(C)(C)c1cc(CCC(=O)OCCSCCOC(=O)CCc2cc(C(C)(C)C)c(O)c(C(C)(C)C)c2)cc(C(C)(C)C)c1O,-11.2% [at 42.5 µM] (inactive),–
Oc1ccc(Cl)cc1C1CCCC1,-6.01% (inactive),–
Cn1ccnc1,1.91% (inactive),–
Clc1nc(C(Cl)(Cl)Cl)c(Cl)c(Cl)c1Cl,-31.9% (inactive),–
c1ccc(-c2ccc(C(c3ccccc3)n3ccnc3)cc2)cc1 (stereo not given),-9.83% [at 42.5 µM] (inactive),–
CCN(CC)c1ccc(C=O)c(O)c1,-2.73% (inactive),–
CCC(O)CO (stereo not given),-4.57% (inactive),–
Cc1cc(C)c(O)c(C(C)(C)C)c1,-6.9% (inactive),–
CC(c1cc(C(C)(C)C)cc(C(C)(C)C)c1O)c1cc(C(C)(C)C)cc(C(C)(C)C)c1O,10.7% (inactive),–
CCC1(C)C(=O)N(Cl)C(=O)N1Cl (stereo not given),4.22% (inactive),–
O=C(CCN1CCC(c2ccccc2)C1)c1ccc2c(c1)OCCO2 (stereo not given),-18.2% [at 42.5 µM] (inactive),–
O=C1C=CC(=O)N1c1cccc(N2C(=O)C=CC2=O)c1,–,61.1 µM (active)

Compound,"activity change, negative = cytotoxicity",Potency
Cc1ccc(C2OC[C@@H]3OC(c4ccc(C)cc4)O[C@H]([C@H](O)CO)[C@@H]3O2)cc1 (stereo not given in full),-3.31% (inactive),–
CCc1cccc(CC)c1,7.57% (inactive),–
C=CC(C)(C)O,-3.45% (inactive),–
Cc1cccc(C)c1C,0.485% (inactive),–
O[Si](c1ccccc1)(c1ccccc1)c1ccccc1,-15.9% (inactive),–
CC1(C)[C@H]2CC[C@]1(C)C(=O)C2,-1.31% (inactive),–
CCCCNc1ccc(NCCCC)c2c1C(=O)c1ccccc1C2=O,5.61% [at 19 µM] (inactive),–
c1ccc(-c2nc3ccccc3[nH]2)cc1,-28.7% (inactive),–
C=C[Si](C)(C)Cl,-8.76% [at 8.39 µM] (inactive),–
CC(C)(C)c1ccc(OC2CCCCC2O)cc1 (stereo not given),-11% (inactive),–
N#Cc1nc(Cl)c(Cl)c(Cl)c1Cl,–,27.3 µM (active)
Oc1ccc2c(c1)CCC2,-0.147% (inactive),–
[Cl][Eu]([Cl])[Cl],0.56% (inactive),–
C/C=C/C(=O)C1=C(C)C=CCC1(C)C,0.96% (inactive),–
CN[C@H]1CC[C@@H](c2ccc(Cl)c(Cl)c2)c2ccc(S(N)(=O)=O)cc21,–,61.1 µM (active)
O=C1CCC(=O)N1,-6.5% (inactive),–
COc1cc(/C=C/C(=O)CC(=O)/C=C/c2ccc(O)c(OC)c2)ccc1O,–,24.5 µM (active)
Cc1cc(F)ccc1-c1cc(N2CC[C@@H](O)[C@H]2CO)ncc1N(C)C(=O)C(C)(C)c1cc(C(F)(F)F)cc(C(F)(F)F)c1,-11.9% (inactive),–
Nc1ccc(Cl)c([N+](=O)[O-])c1,3.42% (inactive),–
NC(=O)c1ccccc1Cl,-0.86% (inactive),–
